In PubChem BioAssay:
A number with no mark means an inactive call. For part of these data: Measured potencies and affinities stand elsewhere. Activity calls are given as the source filed them. Unless noted, how the calls were made is not given here.

Key:
[1] = antimalarial activity against Dd2 strain (AID 2302;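 active means growth inhibition above 50% at the single 2 µM test dose, taken to imply half-maximal potency below 2 µM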;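 further: 0% = DMSO untreated growth and 100% = chloroquine plus artemisinin killed control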); details: P. falciparum Dd2 in RBCs, LDH growth readout, 72 h; at 2 µM; hits give high values
[2] = human hepatoma cell viability loss – ATP luminescence, cytotoxicity control for P. falciparum antimalarial project, primary screen (AID 2303;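 active means inhibition above 50%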;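 further: 0% = DMSO wells and 100% = digitonin-killed cells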); details: HepG2 viability, 24-48 h, at 10 µM, hits give high values
[3] = biological target: L-lactate dehydrogenase (Plasmodium falciparum (isolate CDC / Honduras)) (UniProt Q27743); assay: PfLDH activity inhibition – cell lysate, 3D7 strain, counter-screen for P. falciparum growth inhibition project (AID 2304);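 further: 0% = vehicle and 100% = reference inhibitor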; details: P. falciparum 3D7 crude extract, LDH APAD/NBT absorbance; at 2 µM; hits give high values
[4] = inhibition of 3D7 malaria parasite growth – strain 3D7 (AID 2306);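 further: 0% = DMSO wells and 100% = chloroquine plus artemisinin control wells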; details: P. falciparum 3D7 erythrocytic growth, LDH absorbance, 72 h; at 2 µM; hits give high values
[5] = biological target: Calcium-dependent protein kinase 1 (Plasmodium falciparum (isolate 3D7)) (UniProt P62344); assay: PfCDPK1 kinase inhibitors, biochemical, TCAMS library (AID 1159585; cut-off not given, nearly all actives have IC50 up to about 0.98 µM;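 further: inhibitors leave more ATP so luminescence rises with inhibition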); details: recombinant PfCDPK1, Kinase-Glo ATP depletion luminescence
[6] = biological target: Plasmodium falciparum protein kinase 6 (PK6, PF3D7_1337100) (UniProt Q8IDW1); assay: PfPK6 kinase inhibitors, biochemical, TCAMS library (AID 1159586); details: recombinant PfPK6, Kinase-Glo ATP depletion luminescence
[7] = biological target: Protein kinase 7 (PK7), Plasmodium falciparum 3D7 (PF3D7_0213400) (UniProt Q7YTF7); assay: inhibition of Plasmodium PK7 catalytic activity – biochemical, TCAMS antimalarial set, Kinase-Glo luminescence (AID 1159587); details: recombinant PfPK7, Kinase-Glo ATP depletion luminescence
[8] = biological target: Calcium-dependent protein kinase 4 (Plasmodium falciparum (isolate 3D7)) (UniProt Q8IBS5); assay: PfCDPK4 kinase inhibitors, biochemical, TCAMS library (AID 1159588; cut-off not given, nearly all actives have IC50 up to about 0.91 µM); details: recombinant PfCDPK4, Kinase-Glo ATP depletion luminescence
Calcium-dependent protein kinase 4 (Plasmodium falciparum (isolate 3D7)), sequence (Q8IBS5 whole entry, looked up): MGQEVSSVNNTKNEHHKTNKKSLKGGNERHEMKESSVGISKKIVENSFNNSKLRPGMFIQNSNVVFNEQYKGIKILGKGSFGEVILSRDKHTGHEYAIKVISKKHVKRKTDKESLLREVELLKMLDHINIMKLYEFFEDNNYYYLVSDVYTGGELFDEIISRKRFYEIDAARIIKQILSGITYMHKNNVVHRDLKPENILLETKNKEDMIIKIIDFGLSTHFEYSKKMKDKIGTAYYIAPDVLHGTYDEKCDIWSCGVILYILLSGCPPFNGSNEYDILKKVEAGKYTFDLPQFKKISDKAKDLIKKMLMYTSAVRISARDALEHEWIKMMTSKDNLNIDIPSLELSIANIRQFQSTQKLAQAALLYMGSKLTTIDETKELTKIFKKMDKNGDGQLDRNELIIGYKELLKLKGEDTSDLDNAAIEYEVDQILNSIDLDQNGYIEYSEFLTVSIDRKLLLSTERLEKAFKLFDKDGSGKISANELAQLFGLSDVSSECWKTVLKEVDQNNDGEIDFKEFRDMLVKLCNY

L-lactate dehydrogenase (Plasmodium falciparum (isolate CDC / Honduras)), sequence (Q27743 whole entry, looked up): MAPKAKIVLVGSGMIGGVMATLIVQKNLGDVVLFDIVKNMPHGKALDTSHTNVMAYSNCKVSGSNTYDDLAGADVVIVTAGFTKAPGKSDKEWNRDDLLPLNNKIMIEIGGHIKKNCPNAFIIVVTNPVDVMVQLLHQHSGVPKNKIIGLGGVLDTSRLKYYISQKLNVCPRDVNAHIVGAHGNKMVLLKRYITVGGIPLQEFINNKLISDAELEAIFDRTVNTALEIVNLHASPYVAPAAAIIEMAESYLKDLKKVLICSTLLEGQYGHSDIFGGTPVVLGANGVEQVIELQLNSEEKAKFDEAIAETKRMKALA
Calcium-dependent protein kinase 1 (Plasmodium falciparum (isolate 3D7)), sequence (P62344 whole entry, looked up): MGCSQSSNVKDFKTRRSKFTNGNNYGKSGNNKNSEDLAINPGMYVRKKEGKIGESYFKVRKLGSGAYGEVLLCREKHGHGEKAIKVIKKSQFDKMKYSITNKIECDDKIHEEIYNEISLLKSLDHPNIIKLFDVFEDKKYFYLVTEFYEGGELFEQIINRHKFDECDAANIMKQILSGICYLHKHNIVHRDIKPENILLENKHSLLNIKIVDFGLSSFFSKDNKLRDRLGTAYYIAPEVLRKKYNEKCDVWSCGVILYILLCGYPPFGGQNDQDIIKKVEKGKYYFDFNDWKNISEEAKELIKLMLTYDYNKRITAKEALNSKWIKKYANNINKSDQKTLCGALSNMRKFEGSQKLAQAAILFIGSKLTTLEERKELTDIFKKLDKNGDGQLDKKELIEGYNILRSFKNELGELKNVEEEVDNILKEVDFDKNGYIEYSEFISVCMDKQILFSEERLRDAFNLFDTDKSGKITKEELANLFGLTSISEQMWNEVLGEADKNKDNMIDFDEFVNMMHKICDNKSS
Plasmodium falciparum protein kinase 6 (PK6, PF3D7_1337100), sequence (Q8IDW1 1-305): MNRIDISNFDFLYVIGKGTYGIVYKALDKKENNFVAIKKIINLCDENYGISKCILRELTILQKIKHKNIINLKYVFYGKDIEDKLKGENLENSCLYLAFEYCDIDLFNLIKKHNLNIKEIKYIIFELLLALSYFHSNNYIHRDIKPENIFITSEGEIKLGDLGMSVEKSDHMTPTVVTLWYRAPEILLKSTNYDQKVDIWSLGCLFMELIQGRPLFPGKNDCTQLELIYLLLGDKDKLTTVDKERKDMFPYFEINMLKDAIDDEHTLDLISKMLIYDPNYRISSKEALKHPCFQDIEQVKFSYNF
Protein kinase 7 (PK7), Plasmodium falciparum 3D7 (PF3D7_0213400), sequence (Q7YTF7 1-343): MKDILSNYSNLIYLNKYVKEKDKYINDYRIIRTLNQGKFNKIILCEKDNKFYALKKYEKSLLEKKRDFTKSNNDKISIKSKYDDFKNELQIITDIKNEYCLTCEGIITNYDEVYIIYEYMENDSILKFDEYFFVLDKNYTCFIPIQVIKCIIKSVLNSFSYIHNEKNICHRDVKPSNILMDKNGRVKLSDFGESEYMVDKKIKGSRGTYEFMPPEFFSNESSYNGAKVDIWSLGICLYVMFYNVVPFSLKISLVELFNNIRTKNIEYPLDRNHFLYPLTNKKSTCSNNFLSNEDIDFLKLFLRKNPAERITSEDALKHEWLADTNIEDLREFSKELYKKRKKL

| Structure (SMILES) | growth inhibition [1] | inhibition [2] | inhibition [3] | growth inhibition [4] | outcome [5] | outcome [6] | outcome [7] | outcome [8] |
| --- | --- | --- | --- | --- | --- | --- | --- | --- |
| COc1ccc(NS(=O)(=O)c2ccc(C(=O)Nc3ccc(OC(F)(F)F)cc3)cc2)cc1N1CCN(CC2CC2)CC1 | -2% | 18% | 3% | 89% (active) | inactive | inactive | inactive | inactive |
| CC1=C(C(=O)Nc2cc3cn[nH]c3cc2F)C(c2cccc(NS(C)(=O)=O)c2)CC(=O)N1 (stereo not drawn) | 97% (active) | -10% | -4% | 96% (active) | inactive | inactive | inactive | inactive |
| O=C(Nc1cccc(CN2CCCN(Cc3ccsc3)CC2)c1)c1cc2ccccc2s1 | 29% | 25% | 5% | 96% (active) | inactive | inactive | inactive | inactive |
| O=C(/C=C/c1ccc(Cl)c(Cl)c1)N1CCC(CCCN2CCC(c3c[nH]c4ccccc34)CC2)CC1 | 45% | 44% | -1% | 101% (active) | inactive | inactive | inactive | inactive |
| O=C(NCc1ccc(Cl)c(Cl)c1)c1ccc(-c2nc3cc(F)c(F)cc3[nH]2)cc1 | 12% | -2% | -2% | 81% (active) | inactive | inactive | inactive | inactive |
| CCCn1cc2c(ccc3nc(N)nc(N)c32)n1 | 0% | 65% (active) | 5% | 95% (active) | inactive | inactive | inactive | inactive |
| Nc1ncc(-c2ccccc2)cc1/C=C/c1cccnc1 | 9% | 33% | -2% | 91% (active) | inactive | inactive | inactive | inactive |
| COc1ccc(N2CCN(c3nc(Nc4ccc(NC(C)=O)cc4)nc(N4CCCC4)n3)CC2)cc1 | 38% | -7% | -2% | 91% (active) | inactive | inactive | inactive | inactive |
| CN1CCC(NCc2ccc(-c3ccc(S(=O)(=O)NCc4ccccc4)s3)cc2)CC1 | 95% (active) | 77% (active) | -3% | 99% (active) | inactive | inactive | inactive | inactive |
| O=C(/C=C/c1ccc(Cl)cc1)NCCCCCN1CCCC(C(=O)Nc2cccc(Cl)c2)C1 (stereo not drawn) | 4% | 21% | 0% | 96% (active) | inactive | inactive | inactive | inactive |
| CN1CCCN(Cc2ccc(-c3cccc(NC(=O)c4ccc(Cl)cc4)c3)cc2)CC1 | 50% (active) | 34% | -4% | 98% (active) | inactive | inactive | inactive | inactive |
| CC(C)=CCc1c(-c2ccc(O)cc2O)oc2c3c(cc(O)c2c1=O)OC(C)(C)C=C3 | 8% | 1% | 5% | 89% (active) | inactive | inactive | inactive | inactive |
| COc1ccc2nccc([C@@H](O)CN3CCC(NCc4ccc5cccc(O)c5n4)CC3)c2c1 | 40% | 10% | 1% | 93% (active) | inactive | inactive | inactive | inactive |
| CN(C)c1cc(NC(=O)Nc2ccc(SC(F)(F)F)cc2)c2ccccc2n1 | 100% (active) | 22% | -4% | 100% (active) | inactive | inactive | inactive | inactive |
| O=C(Nc1cccc(CN2CCCN(Cc3cccc(F)c3)CC2)c1)c1ccc(Cl)c(Cl)c1 | 6% | 28% | -1% | 85% (active) | inactive | inactive | inactive | inactive |
| CC(C)CNCc1ccc(-c2cccc(-c3nc4ccccc4[nH]3)c2)cc1 | 98% (active) | 53% (active) | -5% | 99% (active) | inactive | inactive | inactive | inactive |
| O=C(Nc1ccc(Cl)cc1)Nc1ccc(-c2csc(-c3nc4ccccc4[nH]3)c2)cc1 | 40% | 59% (active) | -4% | 90% (active) | inactive | inactive | inactive | inactive |
| COc1ccc(NC(=O)NC2CCN(c3ccnc4cc(Cl)ccc34)CC2)cc1 | 64% (active) | 5% | -10% | 83% (active) | inactive | inactive | inactive | inactive |
| Cc1[nH]c2c(C)cccc2c1C1CCN(CCC2CCN(C(=O)/C=C/c3ccc(Cl)c(Cl)c3)CC2)CC1 | 79% (active) | 67% (active) | -1% | 100% (active) | inactive | inactive | inactive | inactive |
| CCOC(=O)c1c(CSc2ccccc2)oc2cc(CN(C)C)c(O)c(Cl)c12 | 70% (active) | 12% | -4% | 99% (active) | inactive | inactive | inactive | inactive |
| COc1cccc(C23N=C(Nc4nc5ccccc5[nH]4)NC2(c2cccc(OC)c2)NC(Nc2nc4ccccc4[nH]2)=N3)c1 (stereo not drawn) | 99% (active) | -9% | 3% | 101% (active) | inactive | inactive | inactive | inactive |
